Hit rate of the full screen: of about 53,000 sequences, about 3,700 (7%) were called active.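 Rule for the calls: active = gene knockdowns whose robust z-score for IL-1 alpha signal is at least 2 or at most -2, so actives lie on both sides; inactive = the rest.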 Shown is part of a subset that was picked to be rich in actives.
Test: Components of the Cytosolic LPS Sensing Pathway: Gene Identification via Genome-wide siRNA Screen;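 note: robust z of the log signal after scaling to non-targeting control siRNA wells of the plate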
Settings: RAW264.7 macrophages, IL-1a HTRF, actives lie on both sides, screened at 100 nM (by protocol), cells primed 5 h with Pam3CSK4 first
Summary of the method: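 Supernatant IL-1a by HTRF from RAW264.7 cells primed with Pam3CSK4 (5 hours) and transfected with LipidA (24 hour) after 48h siRNA knockdown at 100 nM; cell viability checked with CellTiter-Glo.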

| Sequence | z-score |
| --- | --- |
| GGUGGAUGGAUCACUGAGUTT against B230325K18Rik | -0.347 (inactive) |
| GCCAAGGACUCAGUGAAUGTT against Iqsec2 | -1.19 (inactive) |
| GGCCUUAGUAUUCUGCCUCTT against Nuak1 | 0.395 (inactive) |
| CCUCUUCUGCGCGGAUUUGTT against Ffar4 | 0.708 (inactive) |
| GGCUCCAAGCACUAAAUAATT against B130024G19Rik | 0.168 (inactive) |
| GGGAACCGCUUAUAUGUCCTT against Tbx21 | -0.195 (inactive) |
| GCCGCUUAAGAGGGAUUAUTT against Mrpl15 | -0.394 (inactive) |
| GCAUGAUGAUGGAGACCGATT against Sox1 | -1.06 (inactive) |
| GGAGGAGUCCCAUAACUCATT against Cby2 | 1.05 (inactive) |
| GGCUUUACGUGACAAAGAUTT against 4933430I17Rik | 0.266 (inactive) |
| CCUGUUUCGUAGAUUGUUUTT against Eftud2 | -0.35 (inactive) |
| CCCUGAAACCUCGGUGUUUTT against Vmac | 1.34 (inactive) |
| GGACUCUUCAGCUUCCAGUTT against Uts2 | -0.0543 (inactive) |
| GGGCCAAGGAACCUAUUUGTT against Ltbr | 0.58 (inactive) |
| GGAUUAAUUAAUACUUGGCTT against Rps9 | 0.986 (inactive) |
| GCAUCCUGAUCACUUAACATT against Cep170 | -0.732 (inactive) |
| GCUCCUAGUGUUUUUGUGGTT against Rplp0 | -2.91 (active) |
| GCGAAAGACGAUCAAAACCTT against Scn1a | 0.841 (inactive) |
| GGCUAGAAAACCUCUAUCUTT against Lrrc18 | -2.11 (active) |
| GGGCUAUUGCAUCUUUUAATT against Olfr711 | -0.0884 (inactive) |
| GGAACGCAAGAACAGAAUGTT against Rps24 | 0.585 (inactive) |
| CGGCAUUCAGAUUGUCUCUTT against Nup210 | -1.22 (inactive) |
| CCUGAAAACCAUGCAAUACTT against Tas2r125 | -2.37 (active) |
| GGUGCCAUUGAUUCUGUAGTT against Smim10l2a | -0.807 (inactive) |
| GGCAUGUAAUUUGAUGAUCTT against Mansc1 | -1.48 (inactive) |
| GGAAGAACACAAGUGUUUUTT against Trem3 | -0.626 (inactive) |
| CCGAGUGGUUAGCUACCAGTT against Ccl24 | 2.4 (active) |

| Sequence | z-score |
| --- | --- |
| GAAGAUUAUCCAUUGCCCGTT against Lce1h | 0.689 (inactive) |
| CCAAGGCCAUCUCAUUUUCTT against Olfr749 | 0.511 (inactive) |
| GCGAGAGAUUCUUUCCCUGTT against Traf6 | -1.24 (inactive) |
| GGAGAUUUAAACAGCUAGGTT against Gmip | -0.418 (inactive) |
| GCUCACUCUUUCCAACUAUTT against Ubox5 | 0.465 (inactive) |
| CGGCACCUAUGAGUCUUACTT against Cyp4x1 | 2.13 (active) |
| GGUUGCUAGUGCUAAGGACTT against Pdlim2 | 0.245 (inactive) |
| GGCCACCGUUCAAAAAAUUTT against Dctn5 | -0.226 (inactive) |
| GGUGGAUUAAGUCUCAAAATT against Pcdhb22 | 0.592 (inactive) |
| GUACAAGCCACUGGAUCUGTT against Smad6 | 5.56 (active) |
| GCCUUUCUUCAGUGUUCACTT against Gm128 | 0.498 (inactive) |
| GGACCCAAGAAGAUGACGUTT against 0610010K14Rik | -0.694 (inactive) |
| GCCUAUUGUCAGAAAAGUUTT against Usp4 | -0.385 (inactive) |
| GGAGAGAUGCCUUUUAAGUTT against Zfp954 | -0.252 (inactive) |
| GGACACAGGGUCUCUUACATT against Msrb2 | -1.25 (inactive) |
| GGGACAAGAUCUGAACUUCTT against Rgl3 | -0.36 (inactive) |
| CCUAGAAAAGUCAUUGUCATT against 3010003L21Rik | -2.08 (active) |
| CGAAUUCAUACCAGUGUGCTT against Ndufa10 | 2.84 (active) |
| CGACCUUCAAGGCAAUAUUTT against Anapc2 | -0.573 (inactive) |
| GCCAGUGGAUGUUCAGAAUTT against Ccdc73 | 0.019 (inactive) |
| GGUAAAAGCUACCAUUCAGTT against Ap2a2 | -0.947 (inactive) |
| GGAUCCCAGAUUGAAAACUTT against Rnf5 | -0.92 (inactive) |
| CGAGCAUGCAUUCAAAGGATT against Lrrc3b | 1.33 (inactive) |
| GGGCAAUCGACUGAGAAUUTT against Lingo4 | -0.0246 (inactive) |
| GGAGUCUCCUUAUAUUAAUTT against Alcam | 0.896 (inactive) |
| GGUGAAGAAAGCACUGUUUTT against Olfr980 | 0.0649 (inactive) |
| GCUUUGUUGCCCUACUACCTT against Pacrg | -2.26 (active) |

Source: PubChem BioAssay AID1508600 (Functional Genomics Laboratory (NCATS/FGL), 2020)
